PubChem BioAssay AID1159580 (chemical genetic matrix, 2015)
Where “and” joins values, the source holds several entries; their conditions need not be identical. Identical values can stand only once. Out of some 5,500 compounds screened, about 2,000 (36%) were called active. Not shown: some 18% with an inconclusive outcome. Cut-off read from the data, not from the text of the source: active = normalized growth mostly below about 0.91 (no sharp cut-off); inconclusive = no clear call, values can overlap the other calls; inactive = mostly above about 0.92. The list shows a part of the results.

Assay: chemical genetic growth profiling, strain panel (AID 1159580);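 note: tested at 20 µM; growth read once vehicle control cultures reached saturation at 30 °C; 1 = growth at the plate median or of vehicle wells; lower values mean less growth of the strain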
Conditions: growth OD
[1] = S. cerevisiae deletion strains, locus YAL013W, strain DEP1, active compounds read low
[2] = S. cerevisiae deletion strains, locus YBR021W, strain FUR4, active compounds read low
[3] = S. cerevisiae deletion strains, locus YBR229C, strain ROT2, active compounds read low
[4] = S. cerevisiae deletion strains, locus YCL029C, strain bik1, active compounds read low
[5] = S. cerevisiae deletion strains, locus YDL035C, strain GPR1, active compounds read low
[6] = S. cerevisiae deletion strains, locus YDL074C, strain BRE1, active compounds read low
[7] = S. cerevisiae deletion strains, locus YDL101C, strain DUN1, active compounds read low
[8] = S. cerevisiae deletion strains, locus YDL185W, strain tfp1, active compounds read low
[9] = S. cerevisiae deletion strains, locus YDL192W, strain arf1, active compounds read low
[10] = S. cerevisiae deletion strains, locus YDR101C, strain arx1, active compounds read low
[11] = S. cerevisiae deletion strains, locus YDR162C, strain NBP2, active compounds read low
[12] = S. cerevisiae deletion strains, locus YDR318W, strain mcm21, active compounds read low
[13] = S. cerevisiae deletion strains, locus YDR388W, active compounds read low
[14] = S. cerevisiae deletion strains, locus YDR502C, strain sam2, active compounds read low
[15] = S. cerevisiae deletion strains, locus YEL061C, strain CIN8, active compounds read low
[16] = S. cerevisiae deletion strains, locus YER110C, active compounds read low
[17] = S. cerevisiae deletion strains, locus YER155C, strain BEM2, active compounds read low
[18] = S. cerevisiae deletion strains, locus YER167W, strain BCK2, active compounds read low
[19] = S. cerevisiae deletion strains, locus YGL078C, strain dbp3, active compounds read low
[20] = S. cerevisiae deletion strains, locus YGL086W, strain mad1, active compounds read low
[21] = S. cerevisiae deletion strains, locus YGL248W, strain PDE1, active compounds read low
[22] = S. cerevisiae deletion strains, locus YGR078C, strain PAC10, active compounds read low
[23] = S. cerevisiae deletion strains, locus YGR135W, strain pre9, active compounds read low
[24] = S. cerevisiae deletion strains, locus YGR229C, strain SMI1, active compounds read low
[25] = S. cerevisiae deletion strains, locus YGR252W, strain gcn5, active compounds read low
[26] = S. cerevisiae deletion strains, locus YHR030C, strain SLT2, active compounds read low
[27] = S. cerevisiae deletion strains, locus YHR079C, strain IRE1 (second series), active compounds read low
[28] = S. cerevisiae deletion strains, locus YHR094C, strain hxt1, active compounds read low
[29] = S. cerevisiae deletion strains, locus YHR129C, strain ARP1, active compounds read low
[30] = S. cerevisiae deletion strains, locus YHR200W, strain rpn10, active compounds read low
[31] = S. cerevisiae deletion strains, locus YIL066C, strain RNR3, active compounds read low
[32] = S. cerevisiae deletion strains, locus YIL073C, strain SPO22, active compounds read low
[33] = S. cerevisiae deletion strains, locus YIL125W, strain kgd1, active compounds read low
[34] = S. cerevisiae deletion strains, locus YIR030C, strain dcg1, active compounds read low
[35] = S. cerevisiae deletion strains, locus YJL095W, strain BCK1, active compounds read low
[36] = S. cerevisiae deletion strains, locus YJL134W, strain LCB3, active compounds read low
[37] = S. cerevisiae deletion strains, locus YJL168C, strain set2, active compounds read low
[38] = S. cerevisiae deletion strains, locus YJL187C, strain SWE1 (second series), active compounds read low
[39] = S. cerevisiae deletion strains, locus YJR043C, strain POL32, active compounds read low
[40] = S. cerevisiae deletion strains, locus YKL068W, active compounds read low
[41] = S. cerevisiae deletion strains, locus YKL085W, strain MDH1 (second series), active compounds read low
[42] = S. cerevisiae deletion strains, locus YKL085W, strain MDH1, active compounds read low
[43] = S. cerevisiae deletion strains, locus YKR001C, strain vps1, active compounds read low
[44] = S. cerevisiae deletion strains, locus YLR039C, strain RIC1, active compounds read low
[45] = S. cerevisiae deletion strains, locus YLR058C, strain SHM2, active compounds read low
[46] = S. cerevisiae deletion strains, locus YLR102C, strain apc9, active compounds read low
[47] = S. cerevisiae deletion strains, locus YLR262C, strain YPT6, active compounds read low
[48] = S. cerevisiae deletion strains, locus YLR268W, strain sec22, active compounds read low
[49] = S. cerevisiae deletion strains, locus YLR330W, strain CHS5, active compounds read low
[50] = S. cerevisiae deletion strains, locus YLR342W, strain FKS1 (second series), active compounds read low
[51] = S. cerevisiae deletion strains, locus YLR371W, strain rom2, active compounds read low
[52] = S. cerevisiae deletion strains, locus YLR418C, strain cdc73, active compounds read low
[53] = S. cerevisiae deletion strains, locus YML016C, strain PPZ1, active compounds read low
[54] = S. cerevisiae deletion strains, locus YML032C, strain rad52, active compounds read low
[55] = S. cerevisiae deletion strains, locus YML124C, strain tub3, active compounds read low
[56] = S. cerevisiae deletion strains, locus YMR078C, strain ctf18, active compounds read low
[57] = S. cerevisiae deletion strains, locus YMR223W, strain ubp8, active compounds read low
[58] = S. cerevisiae deletion strains, locus YMR263W, strain SAP30, active compounds read low
[59] = S. cerevisiae deletion strains, locus YMR307W, strain GAS1, active compounds read low
[60] = S. cerevisiae deletion strains, locus YNL067W, strain RPL9B, active compounds read low
[61] = S. cerevisiae deletion strains, locus YNL233W, strain BNI4, active compounds read low
[62] = S. cerevisiae deletion strains, locus YNL250W, strain rad50, active compounds read low
[63] = S. cerevisiae deletion strains, locus YNL271C, strain bni1, active compounds read low
[64] = S. cerevisiae deletion strains, locus YNL298W, strain CLA4, active compounds read low
[65] = S. cerevisiae deletion strains, locus YNL307C, strain MCK1, active compounds read low
[66] = S. cerevisiae deletion strains, locus YNR052C, strain pop2, active compounds read low
[67] = S. cerevisiae deletion strains, locus YOL006C, strain TOP1, active compounds read low
[68] = S. cerevisiae deletion strains, locus YOL012C, strain htz1
[69] = S. cerevisiae deletion strains, locus YOL147C, strain pex11, active compounds read low
[70] = S. cerevisiae deletion strains, locus YOR061W, strain CKA2, active compounds read low
[71] = S. cerevisiae deletion strains, locus YOR069W, strain VPS5, active compounds read low
[72] = S. cerevisiae deletion strains, locus YOR136W, strain idh2, active compounds read low
[73] = S. cerevisiae deletion strains, locus YOR144C, strain elg1, active compounds read low
[74] = S. cerevisiae deletion strains, locus YOR184W, strain ser1, active compounds read low
[75] = S. cerevisiae deletion strains, locus YOR316C, strain cot1, active compounds read low
[76] = S. cerevisiae deletion strains, locus YPR119W, strain clb2, active compounds read low
[77] = S. cerevisiae deletion strains, locus YPR141C, strain kar3, active compounds read low
[78] = S. cerevisiae deletion strains, locus YPR163C, strain tif3, active compounds read low
[79] = S. cerevisiae deletion strains, locus YPR167C, strain met16, active compounds read low
[80] = S. cerevisiae deletion strains, strain wtn01, active compounds read low
[81] = S. cerevisiae strains, strain wild type, active compounds read low

Measured: normalized growth

COC(=O)c1c(C)cc(OC(=O)c2c(C)c(Cl)c(O)c(C=O)c2O)c(C)c1O
inactive: [1] 1 | [2] 1 | [3] 1 | [4] 0.985 | [5] 1.01 | [6] 1 | [7] 0.978 | S. cerevisiae deletion strains, locus YDL134C, strain PPH21, active compounds read low 0.994 | [8] 0.963 | [9] 0.993 | [10] 0.995 | S. cerevisiae deletion strains, locus YDR150W, strain NUM1, active compounds read low 0.984 | [11] 0.997 | [12] 0.99 | [13] 0.985 | [14] 0.984 | [15] 0.99 | [16] 0.989 | [17] 1 | [18] 1 | [19] 0.984 | [20] 0.993 | [21] 0.979 | [22] 0.988 | [23] 0.982 | [24] 0.971 | [25] 1 | [26] 0.993 | [27] 0.987 | [28] 0.987 | [29] 1 | [30] 0.985 | [31] 0.973 | [32] 0.906 | [33] 1 | [34] 0.983 | [35] 1.01 | [36] 0.989 | [37] 0.992 | [38] 0.983 | [39] 1 | S. cerevisiae deletion strains, locus YJR075W, strain HOC1, active compounds read low 1 | S. cerevisiae deletion strains, locus YKL009W, strain mrt4, active compounds read low 0.984 | [40] 0.984 | [41] 0.996 | [42] 0.996 | S. cerevisiae deletion strains, locus YKL190W, strain CNB1, active compounds read low 0.992 | [43] 0.989 | [44] 1 | [45] 0.988 | [46] 0.982 | [47] 0.968 | [48] 0.972 | [49] 0.993 | [50] 0.979 | [51] 0.98 | [52] 1 | [53] 0.992 | [54] 0.981 | [55] 0.985 | [56] 0.981 | [57] 0.979 | [58] 0.971 | [59] 0.972 | [60] 0.995 | S. cerevisiae deletion strains, locus YNL128W, strain TEP1, active compounds read low 0.998 | S. cerevisiae deletion strains, locus YNL153C, strain GIM3, active compounds read low 0.986 | [61] 0.989 | [62] 0.997 | [63] 0.996 | [64] 0.98 | [65] 0.98 | S. cerevisiae deletion strains, locus YNL322C, strain KRE1, active compounds read low 1 | [66] 0.979 | [67] 1.03 | [68] 0.881 | [69] 0.981 | [70] 0.999 | [71] 0.986 | [72] 0.993 | [73] 0.978 | [74] 0.976 | [75] 0.996 | S. cerevisiae deletion strains, locus YPL055C, strain LGE1, active compounds read low 0.984 | S. cerevisiae deletion strains, locus YPL241C, strain CIN2, active compounds read low 0.989 | [76] 0.975 | [77] 0.986 | [78] 0.977 | [79] 0.993 | [80] 0.975 | [81] 1.01

COC(=O)c1c(C)cc(OC(=O)c2c(C)cc(O)c(C=O)c2O)c(C)c1O
inactive: [1] 0.93 | [2] 1.05 | [3] 1 | [4] 0.994 | [5] 0.994 | [6] 1.03 | [7] 1.01 | [8] 0.991 | [9] 0.934 | [10] 0.994 | [11] 0.899 | [12] 0.934 | [13] 0.988 | [14] 0.984 | [15] 0.971 | [16] 1.03 | [17] 1.03 | [18] 0.999 | [19] 1.01 | [20] 0.942 | [21] 0.98 | [22] 0.971 | [24] 0.919 | [25] 1.01 | [26] 0.999 and 0.975 | [27] 0.999 | S. cerevisiae deletion strains, locus YHR079C, strain IRE1, active compounds read low 0.978 | [28] 1 | [29] 0.963 | [30] 0.962 | [31] 0.985 | [32] 1.02 | [33] 0.991 | [34] 1.03 | [35] 0.975 and 0.987 | [36] 1.01 | [37] 1.01 | [38] 0.972 | [39] 0.971 | S. cerevisiae deletion strains, locus YJR066W, strain TOR1, active compounds read low 0.919 | [40] 1.03 | [41] 0.987 | [42] 0.987 | [44] 0.947 | [45] 0.957 | [46] 1.02 | S. cerevisiae deletion strains, locus YLR113W, strain HOG1, active compounds read low 0.995 | [47] 0.933 | [48] 0.916 | [49] 1.01 | [50] 1.07 | [51] 0.99 | [52] 0.924 | [53] 1 | [54] 0.96 | [55] 1 | [56] 1.02 | [57] 0.938 | [58] 0.987 | [59] 0.789 | [60] 0.972 | S. cerevisiae deletion strains, locus YNL183C, strain NPR1, active compounds read low 0.917 | [61] 0.982 | [62] 0.988 | [63] 1.03 | [64] 1.01 | [65] 1.01 | [66] 1 | [67] 1.06 | [68] 0.816 | [69] 1.04 | [70] 1 | [71] 1 | [72] 1.02 | [73] 1.01 | [74] 0.931 | S. cerevisiae deletion strains, locus YOR231W, strain MKK1, active compounds read low 0.981 | [75] 1.03 | S. cerevisiae deletion strains, locus YPL256C, strain CLN2, active compounds read low 0.988 | [76] 0.996 | [77] 1 | [78] 1.01 | [79] 0.963 | [80] 0.948 | [81] 0.926
active: [23] 0.893 | [43] 0.891
